MEKK3 PB1 HTS = modulators (inhibitors or enhancers) of MEK5 binding to human MEKK3 PB1 domain | Q99759 | bead-based flow cytometry, Alexa488-MEK5 binding to MEKK3; actives lie on both sides; 0 = blocked by unlabeled MEK5, 100 = vehicle | binding response (% of control), % at 10 µM | 290,000 tested, 1.4% active | AID 1529;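 active = binding response more than 3 SD above or below the average of its plate-row segment, actives on both sides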;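 note: Alexa488 bead fluorescence after subtracting the streptavidin-only scavenger bead signal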
DNA FID counter = displaces DNA intercalator in HCV helicase counter-screen; inhibition, % at 7.9 µM; DNA fluorescent intercalator displacement, fluorescence; 290,000 tested, 0.17% active; in the data active = inhibition above about 37%;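 note: higher means more ethidium bromide displaced from hairpin DNA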
MEKK2 mut-MEK5 = signal of MEK5 binding to mutant human MEKK2 PB1 domain; bead flow cytometry, Alexa488-MEK5 binding to MEKK2 mutant; 290,000 tested, 0.35% active; percent response, % at 10 µM; in the data active = percent response above about 24%, passing the limit was not always enough
MEKK2wt PB1 HTS = raises or lowers MEK5 binding to wildtype human MEKK2 PB1 domain | AID 1531 | Q9Y2U5 | bead flow cytometry, Alexa488-MEK5 binding to MEKK2 WT; actives lie on both sides | binding response (% of control), % at 10 µM | 290,000 tested, 1.1% active; in the data active = binding response below about 67% or above about 130%
dFosB act = mouse delta FosB homodimer activation; P13346; purified delta FosB, TAMRA-CDK5 oligo fluorescence polarization; percent of positive-control signal above neutral wells; activation, % at 25 µM; 340,000 tested, 0.99% active;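 active = mean activation above about 17%, with every replicate also reaching it, limit read from the data, passing the limit was not always enough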
MEKK2wt confirm = raises or lowers MEK5 binding to wildtype human MEKK2, retest; 5,900 tested, 2.4% active; binding response (% of control), % at 10 µM; AID 1892; shares compounds with MEKK3 PB1 HTS; bead flow cytometry, Alexa488-MEK5 binding to MEKK2 WT; actives lie on both sides; in the data active = binding response below about 16% or above about 210%; inactive = in between
MEKK2mut confirm = signal of MEK5 binding to mutant human MEKK2, retest | shares compounds with MEKK3 PB1 HTS | bead flow cytometry, Alexa488-MEK5 binding to MEKK2 mutant | percent response, % at 10 µM | 5,900 tested, 2% active | AID 1893; in the data active = percent response mostly above about 71%, no sharp cut-off; inactive = mostly below about 38%;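 note: higher means compound restores mutant binding toward wildtype level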
MEKK3 confirm = confirmation of inhibitors of MEK5 binding to human MEKK3; 5,900 tested, 1.8% active; binding response (% of control), % at 10 µM; shares compounds with MEKK3 PB1 HTS; bead flow cytometry, Alexa488-MEK5 binding to MEKK3; active compounds read low;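 active = binding response below 72% of control, or above a set upper limit, though filed actives all read lower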;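 note: lower values mean stronger disruption of MEK5 binding to MEKK3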
A number is an active result; n = inactive; x = no result shown; [ ] = dose if it differs, or a comment. The list is not random: actives were taken first. Their share in the collection is about 2.9%.

SMILES	MEKK3 PB1 HTS	DNA FID counter	MEKK2 mut-MEK5	MEKK2wt PB1 HTS	dFosB act	MEKK2wt confirm	MEKK2mut confirm	MEKK3 confirm
Cc1ccccc1OCC(=O)Nc1cc(S(=O)(=O)N2CCCCC2)ccc1N1CCN(C)CC1	n	n	n	n	n	x	x	x
Cc1nnc(SCC(=O)NNC(=O)C(C)C)[nH]c1=O	134	n	n	n	n	n	n	n
COc1ccc([N+](=O)[O-])cc1NC(=O)CSc1ccc2ccccc2c1	148	n	n	n	n	n	n	n
CCC(OC(=O)c1cccs1)C(=O)NCc1ccc(C)cc1 (configuration not stated)	n	n	n	n	n	x	x	x
CN1CCN(c2ccccc2NC(=O)c2ccc(-c3ccc(Cl)c(Cl)c3)o2)CC1	n	n	n	139	n	n	n	n
O=C(c1c(F)cccc1F)N1CCN(c2ncccn2)CC1	n	n	n	n	n	x	x	x
O=C(COC(=O)COc1ccccc1)Nc1ccccc1OC(F)F	72[inhibitor]	n	n	n	n	n	n	n
O=C(CN1C(=O)NC2(CCCCC2)C1=O)NCc1cccs1	154.0	n	n	n	n	n	n	n
CCCCN(CC)C(=O)Cc1ccc(Br)cc1	128	n	n	n	n	n	n	n
O=C(Nc1nccs1)c1ccc(-c2ccc(Cl)cc2)o1	3.0[inhibitor]	n	n	3.0[inhibitor]	n	n	n	n
COc1cc(C)ccc1OCCOCCOc1ccc([N+](=O)[O-])cc1	134.0	n	n	n	n	n	n	n
O=C(Nc1ccc(N2CCCC2)cc1)c1ccc(Br)cc1	n	n	n	151	59	n	n	n
Cc1cc(NC(=O)CN2C(=O)NC3(CCCCC3)C2=O)no1	135.0	n	n	n	n	n	n	n
CC(C)c1nc(SCC(=O)Nc2cccc(C(F)(F)F)c2)c2c(=O)n(C)c(=O)n(C)c2n1	n	n	n	n	n	x	x	x
CCCCCCC1CC(=O)NC(=O)N1 (configuration not stated)	n	n	n	n	n	x	x	x
COc1cc(/C=N/NC(=O)c2cccnc2)ccc1OC(=O)c1ccc2c(c1)OCO2	n	n	n	n	n	x	x	x
Cc1ccc2[nH]c3c(N4CCc5ccccc5C4)ncnc3c2c1	n	n	n	n	n	x	x	x
COCC(=O)Nc1cc(C(=O)Nc2ccccc2C)ccc1Cl	82[inhibitor]	n	n	n	n	n	n	n
O=C(/C=C/c1ccc(Cl)c([N+](=O)[O-])c1)Nc1ccc(NC(=O)c2ccco2)cc1	n	n	n	n	n	x	x	x
O=S1(=O)N=C(N2CCOCC2)c2ccccc21	n	n	n	n	n	x	x	x
Cc1csc2nc(NC(=O)c3ccccc3)sc(=O)c12	130.0	n	n	n	n	n	n	n
CN1CCN(c2ccccc2NC(=O)c2cccc(OCc3ccccc3)c2)CC1	n	n	n	137	n	n	n	n
COc1ccc(C2C(C#N)=C(N)Oc3cc(O)ccc32)cc1OC (configuration not stated)	n	n	n	n	n	x	x	x
COc1cc(/C=C/C(=O)NC(C)C2CC3CCC2C3)cc(OC)c1OC (configuration not stated)	n	n	n	n	n	x	x	x
Cc1ccc(S(=O)(=O)Nc2cnn(-c3ccccc3)c(=O)c2Cl)cc1	n	n	n	n	n	x	x	x
O=C(/C=C/c1ccc2c(c1)OCO2)NCCS(=O)(=O)N1CCN(c2ccc(F)cc2)CC1	x	x	x	x	n	x	x	x
COc1cc(OC)c2c(-c3ccccc3)cc(=O)oc2c1C(CC(=O)N1CCOCC1)c1ccc2c(c1)OCO2 (configuration not stated)	n	x	n	144.0	n	n	n	n
COCCC(=O)N1CCC(Oc2ccc(C(=O)NC(C)CCn3cccn3)cc2)CC1 (configuration not stated)	n	n	n	n	n	x	x	x

Compound activity: PubChem, several laboratories
